This is a sample that favours compounds with a hit; in the whole collection about 2.4% have one here.
D2 PAM-1 = Beta-Arrestin HTS for Positive Allosteric Modulators of the Human D2 Dopamine Receptor: Potentiators; potentiation, % (no concentration beside the values); 360,000 compounds, 0.23% hits; DiscoveRx D2 beta-arrestin cells, luminescence, 90 min; 100% = 57 uM dopamine signal; D(2) dopamine receptor (Homo sapiens), P14416; in the data active means potentiation above about 50%; inconclusive means mostly about 30% to 49%
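PathHunter D2 cells, attached overnight at 37 deg C, received compound in DMSO plus dopamine at EC20 (50 nM final) for 90 min at 37 deg C. Beta-arrestin recruitment was read as luminescence after 1 h with detection reagent at ambient temperature.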
D2 ag-1 = Beta-Arrestin HTS for Positive Allosteric Modulators of the Human D2 Dopamine Receptor: Agonists. D(2) dopamine receptor (Homo sapiens), P14416. DiscoveRx PathHunter D2 beta-arrestin, luminescence, 90 min; 100% = 57 uM dopamine signal. activation, % (concentration not given with the values). 360,000 compounds, 0.084% hits; in the data active means activation above about 40%; inconclusive means between about 15% and that limit
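Agonist mode: compounds alone added to overnight-plated D2 PathHunter cells for 90 min at 37 C, with 57 uM final dopamine (EC100) defining full response. Beta-arrestin recruitment detected by chemiluminescent reagent, read after 1 h at ambient temperature.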
D2 antagonist = HTS Assay for Allosteric Antagonists of the Human D2 Dopamine Receptor: Primary Screen for Antagonists. HEK293 TREx D2 cells, calcium flux, dopamine EC80. 340,000 compounds, 2% hits. inhibition, % at 10 µM. D(2) dopamine receptor (Homo sapiens), P14416; in the data active means inhibition above about 30%; inactive means below that, where a call was filed
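Calcium mobilization kinetics were recorded at 1 s intervals in tetracycline-induced HEK293 T-REx D2 cells, first for 180 s after compound addition and then 180 s after EC80 dopamine.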
D2 PAM-2 = HTS Assay for Positive Allosteric Modulators of the Human D2 Dopamine Receptor: Primary Screen for Potentiators; 340,000 compounds, 0.34% hits; potentiation, % at 10 µM; AID 485347, 2010; D(2) dopamine receptor (Homo sapiens), P14416; HEK293 T-REx D2, calcium flux, EC20 dopamine potentiation;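 active means potentiation over 3 SD above the plate norm, cut at about 30% in these data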
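Using a no-wash calcium dye in inducible, force-coupled HEK293 Trex cells expressing D2, we tracked fluorescence each second for 180 s after compound, then for 180 s after EC20 dopamine to detect augmented signalling.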
D2 ag-2 = HTS Assay for Allosteric Agonists of the Human D2 Dopamine Receptor: Primary Screen for Agonists | activation, % at 2 µM | 340,000 compounds, 0.53% hits | HEK293 T-REx D2 cells, calcium flux agonist mode;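 active means activation over 3 SD above normal in the single-dose calcium agonist read, cut at about 30% in these data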
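HEK293 Trex D2 cells, tetracycline-induced, o/n 30 C 5% CO2; no-wash Ca dye, RT 30–90 min; 10-cycle baseline, 23 nl cpd added, kinetic Ca read 180 s; agonist hits = positive Ca response.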
D3 ag = qHTS of D3 Dopamine Receptor Agonist: D3 Dopamine Receptor B-arrestin Agonist Confirmatory Assay. shares compounds with D2 ag-2. DiscoveRx D3 beta-arrestin cells, luminescence, 90 min. Potency, µM (titrated, usually from 76.9 µM), usual class: activators. 2,300 compounds, 4% hits. AID 720506, 2013; further: nearly all actives have a fitted effect of over 70% in size
Target sequence (P35462 whole entry, looked up): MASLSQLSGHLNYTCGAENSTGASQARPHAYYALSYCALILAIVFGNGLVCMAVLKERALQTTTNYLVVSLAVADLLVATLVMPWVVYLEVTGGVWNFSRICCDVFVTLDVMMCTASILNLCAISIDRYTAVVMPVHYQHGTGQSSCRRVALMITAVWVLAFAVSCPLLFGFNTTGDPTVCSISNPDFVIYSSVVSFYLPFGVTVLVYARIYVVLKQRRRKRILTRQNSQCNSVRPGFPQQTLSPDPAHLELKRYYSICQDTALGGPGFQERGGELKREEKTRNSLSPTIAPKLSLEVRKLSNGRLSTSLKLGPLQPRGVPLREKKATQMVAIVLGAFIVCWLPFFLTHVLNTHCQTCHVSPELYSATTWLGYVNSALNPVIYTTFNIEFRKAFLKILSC
D2 ag-3 = qHTS of D3 Dopamine Receptor Agonist: D2 Dopamine Receptor B-arrestin Agonist Counterscreen; shares compounds with D2 ag-2; DiscoveRx PathHunter D2 beta-arrestin, luminescence, 90 min; response scale: percent relative to full dopamine signal; Potency, µM (titrated, usually from 76.9 µM), usual class: activators; 2,300 compounds, 5.9% hits; AID 720507, 2013; further: nearly all actives have a fitted effect of over 70% in size
Large screens that a line does not name were inactive (follow-up assays come after a bar, where shown). Unless noted, the call rests on the fitted dose curve; in most records, active means well fitted activation curve with a large enough effect; inconclusive means small, poorly fitted or top-dose-only effect; inactive means flat fitted curve, though single readings scatter.

CCOC(=O)c1c(C)oc2nc(C)nc(NCCCN3CCN(c4cccc(C)c4)C(C)C3)c12 (stereo not given)	none (no result: D2 PAM-1, D2 ag-1, D2 antagonist)
O=C(CCN1CCN(c2ccccn2)CC1)Nc1ccc(F)cc1	D2 antagonist 67, D2 ag-2 69 | D3 ag inconclusive | D2 ag-3 inactive
COc1cc(NC(=O)c2nn(C)c3c2CS(=O)(=O)c2ccccc2-3)cc(OC)c1	none
COc1ccccc1OCc1nc2ccccc2n1Cc1ccccc1	none (no result: D2 PAM-1, D2 ag-1, D2 antagonist)
Cc1cc(SCC(=O)Nc2nsc(-c3ccc(C(C)(C)C)cc3)n2)nc2ccccc12	none (no result: D2 PAM-1, D2 ag-1, D2 antagonist, D2 ag-2)
COc1cc(CN2C[C@@H](CO)O[C@@H](n3cnc4c(N5CCN(c6ccccc6)CC5)ncnc43)C2)cc(OC)c1OC	none (no result: D2 antagonist, D2 PAM-2, D2 ag-2)
Cc1cc(C)cc(NC(=O)CSCn2nnc3c(=O)[nH]c(Cc4ccc(F)cc4)nc32)c1	none (no result: D2 PAM-1, D2 ag-1, D2 antagonist)
CCN(CC(=O)Nc1c(F)cccc1F)C(=O)Cc1sc(C)nc1-c1ccc(F)cc1	none
O=C(CN1CCN(c2ccccc2)CC1)Nc1ccc(OCc2ccccc2)cc1	D2 antagonist 55, D2 ag-2 44 | D3 ag inconclusive | D2 ag-3 inactive
CC1(C(=O)Nc2nc3ccc(S(C)(=O)=O)cc3s2)CC1(Cl)Cl (stereo not given)	none (no result: D2 antagonist, D2 PAM-2, D2 ag-2)
Cc1ccccc1C(=O)c1cccn1CC(=O)NC1CCCC(C)C1C (stereo not given)	none
Cc1ccc(S(=O)(=O)N2CCN(CCOc3ccccc3)CC2)cc1	D2 ag-2 50 | D3 ag inactive | D2 ag-3 inactive
COc1ccc(C2=NN(C(=O)c3ccccc3)C(c3ccc(OC)c(OC)c3)C2)c(OC(C)=O)c1 (stereo not given)	none (no result: D2 PAM-1, D2 ag-1)
CCN1CC2=C(OC(N)=C(C#N)C2c2cccs2)/C(=C\c2cccs2)C1 (stereo not given)	D2 ag-2 41 | D3 ag inactive | D2 ag-3 inactive
CCCCn1c(/C=C/c2ccco2)nc2ccccc21	D2 antagonist 63.7, D2 ag-2 40.5 | D3 ag inactive | D2 ag-3 inactive
O=C(CSc1nnc(-c2ccccc2)n1-c1ccc(Cl)cc1)N/N=C/c1ccccc1C(=O)O	none
CCN(CC)C(=O)c1[nH]cnc1C(=O)N[C@@H](C)C(=O)OC(C)(C)C	none | D3 ag inactive | D2 ag-3 inactive
CC(C)Cn1c(SCc2cccc(F)c2)nc2ccsc2c1=O	none (no result: D2 PAM-1, D2 ag-1, D2 antagonist)
Cc1ccc(-c2nnc(SCC(=O)N/N=C/c3c(C)nn(-c4ccccc4)c3C)n2-c2ccc(C)cc2)cc1	none
CC(NC(=O)c1ccc(OC2CCN(Cc3ccccn3)CC2)cc1)c1ccccc1 (stereo not given)	none
Cc1nc(SCC(=O)N2CCN(C(=O)c3cccs3)CC2)c2c(C)c(C)sc2n1	none
O=C(NCc1ccccc1Cl)C1CCN(S(=O)(=O)Cc2ccccc2)CC1	none (no result: D2 PAM-1, D2 ag-1, D2 antagonist)
Cc1ccc(-c2csc(NC(=O)C[n+]3cc(-c4ccccc4)n4c3CCC4)n2)cc1	D2 antagonist 64, D2 ag-2 77 | D3 ag inactive | D2 ag-3 inactive
CCN1CCN(c2ccc(S(=O)(=O)N3CCOCC3)cc2NC(=O)c2ccc(C)cc2C)CC1	none | D3 ag inactive | D2 ag-3 inactive
C[C@@H](C(=O)NC1CCN(Cc2ccccc2)CC1)N1C(=O)N2CCc3c([nH]c4ccccc34)[C@@]2(C)C1=O	none
COc1cc(C2N(Cc3ccccc3)CCN2Cc2ccccc2)ccc1OC(C)=O	none | D3 ag inactive | D2 ag-3 inactive
Cc1cc(C)n2nc(-c3cccnc3)nc2n1	none
O=C(C1CCN(S(=O)(=O)c2ccc(Cl)c(C(F)(F)F)c2)CC1)N1CCC1	none | D3 ag inactive | D2 ag-3 inactive
O=C(NCc1n[nH]c(=O)c2ccccc12)C1CC(=O)N(c2ccc(Cl)cc2)C1 (stereo not given)	none | D3 ag inactive | D2 ag-3 inactive
O=C(c1ccco1)N1CCN(Cc2cccc([N+](=O)[O-])c2)CC1	D2 ag-2 37 | D3 ag inactive | D2 ag-3 inactive
COc1ccc(/C=c2\s/c(=C/C(=O)c3ccc(C)cc3)[nH]c2=O)cc1OC	none | D3 ag inactive | D2 ag-3 inactive
CCc1nn(C(CC)C(=O)NCCCc2ccccc2)c(=O)c2cc3occc3n12 (stereo not given)	none
CCCN(CC(=O)Nc1ccccc1C)C(=O)c1ccc2c(c1)OCO2	none | D3 ag inactive | D2 ag-3 inactive
Cc1ccc(OC(C)C(=O)N2CCN(CCc3ccncc3)CC2)cc1C (stereo not given)	none (no result: D2 PAM-1, D2 ag-1, D2 antagonist)
Cc1ccc(CCNC(=O)c2cn(C)c3ccc(S(=O)(=O)N4CCC(C)CC4)cc3c2=O)cc1	none (no result: D2 PAM-1, D2 ag-1, D2 antagonist)
O=C(Nc1cccc(S(=O)(=O)N2CCCCC2)c1)C1CCCN1S(=O)(=O)c1ccccc1F (stereo not given)	none | D3 ag inactive | D2 ag-3 inactive
COc1ccc(C2=Nc3ccc(F)cc3NC(c3cccc(C(F)(F)F)c3)=N2)cc1	none (no result: D2 PAM-1, D2 ag-1, D2 antagonist, D2 ag-2)
COc1ccc(CCC(=O)Nc2cccc(Cl)c2)cc1	none
Cc1noc(C)c1C(=O)N1CCN(c2ccccc2O)CC1	none | D3 ag inactive | D2 ag-3 inactive
Cc1cccc(NC(=O)c2nc[nH]c2C(=O)N(C)Cc2ccccc2)c1	none | D3 ag inactive | D2 ag-3 inactive
CCCNC(=O)C(Cc1ccc(Br)cc1)NC(=O)c1ccc(C#N)cc1 (stereo not given)	none | D3 ag inactive | D2 ag-3 inactive
COc1ccc(CC(=O)N/N=C(\C)c2cccc(NC(=O)C3CC3)c2)cc1	none
Cc1nn(-c2ccccc2)c(Cl)c1C(=O)NNC(=O)c1ccncc1	none | D3 ag inactive | D2 ag-3 inactive
O=C(OCCN1C(=O)c2cccc3c(N4CCOCC4)ccc(c23)C1=O)c1ccccc1Cl	none (no result: D2 antagonist, D2 ag-2) | D3 ag inconclusive | D2 ag-3 inconclusive
Cc1ccc(S(=O)(=O)CCC(=O)Nc2cccc(S(=O)(=O)N3CCCCCC3)c2)cc1	none | D3 ag inactive | D2 ag-3 inactive
COc1ccc(OCc2cc(C(=O)N(C)CC3CCCCO3)no2)c(Cl)c1 (stereo not given)	none

Source: PubChem BioAssay
